# Experimental data published in PMC5700166.
# Molecular target: T1, GST-Nv-NF-kB (Cys allele) (Nematostella vectensis, UniProt E5G601 2-411)
# T1 sequence: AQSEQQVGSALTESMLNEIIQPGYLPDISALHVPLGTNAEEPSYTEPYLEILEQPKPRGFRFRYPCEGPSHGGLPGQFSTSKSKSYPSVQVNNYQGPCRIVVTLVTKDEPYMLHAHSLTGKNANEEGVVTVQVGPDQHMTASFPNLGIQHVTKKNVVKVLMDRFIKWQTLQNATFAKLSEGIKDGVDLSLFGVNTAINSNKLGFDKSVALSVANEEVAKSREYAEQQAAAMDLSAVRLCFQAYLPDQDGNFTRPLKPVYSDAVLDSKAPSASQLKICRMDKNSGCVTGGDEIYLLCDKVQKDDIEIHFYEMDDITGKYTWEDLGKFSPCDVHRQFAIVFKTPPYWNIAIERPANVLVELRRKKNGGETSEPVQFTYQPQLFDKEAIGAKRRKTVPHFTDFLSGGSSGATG
# Assay: protein-binding microarray (PBM); PBM: ~300 nM protein, 6 mM HEPES pH 7.8, 80 mM KCl, 0.5 mM EDTA, 0.5 mM EGTA, 6% glycerol, 35 ng/ul poly-dIdC, 1% milk, 1 h, room temperature; Ap Aiptasia and Nv Nematostella (sea anemones) / Co Capsaspora / Aq Amphimedon (sponge) / Dm Drosophila / Hu human; RHD is the Rel homology domain; high values mean tight binding
# Settings: dsDNA, one strand shown
row,Sequence,binding signal [z-score]
1,CCGATTAACATCAGGTCGGGAAATGATGTTAATCGGGTCTTGATTCGCTTGACGCTGCTG,2.6
2,CCGATTAACATCAGAGTTTCCCATGATGTTAATCGGGTCTTGATTCGCTTGACGCTGCTG,3.42
3,CCGATTAACATCAGGGAAAAGGATGATGTTAATCGGGTCTTGATTCGCTTGACGCTGCTG,3.4
4,CCGATTAACATCAGGGAAAGGAATGATGTTAATCGGGTCTTGATTCGCTTGACGCTGCTG,3.07
5,CCGATTAACATCAGGGAAAAGAATGATGTTAATCGGGTCTTGATTCGCTTGACGCTGCTG,4.22
6,CCGATTAACATCATGATGGGAAATGATGTTAATCGGGTCTTGATTCGCTTGACGCTGCTG,2.84
7,CCGATTAACATCAAATGTGGGAATGATGTTAATCGGGTCTTGATTCGCTTGACGCTGCTG,1.53
8,CCGATTAACATCAAACAGGGAAATGATGTTAATCGGGTCTTGATTCGCTTGACGCTGCTG,4.69
9,CCGATTAACATCAAGCCCCCCCCTGATGTTAATCGGGTCTTGATTCGCTTGACGCTGCTG,4.21
10,CCGATTAACATCACATGGGAAACTGATGTTAATCGGGTCTTGATTCGCTTGACGCTGCTG,2.14
11,CCGATTAACATCATGGGAAGGTTTGATGTTAATCGGGTCTTGATTCGCTTGACGCTGCTG,1.55
12,CCGATTAACATCACTTTCCCAAATGATGTTAATCGGGTCTTGATTCGCTTGACGCTGCTG,2.64
13,CCGATTAACATCAGAATCTCCCATGATGTTAATCGGGTCTTGATTCGCTTGACGCTGCTG,2.74
14,CCGATTAACATCAGCTCCCCCCCTGATGTTAATCGGGTCTTGATTCGCTTGACGCTGCTG,3.87
15,CCGATTAACATCACTCCCTAAAATGATGTTAATCGGGTCTTGATTCGCTTGACGCTGCTG,2.35

# Molecular target: T2, GST-Co-NF-kB (Capsaspora owczarzaki, UniProt F1ARL5 200-546)
# T2 sequence: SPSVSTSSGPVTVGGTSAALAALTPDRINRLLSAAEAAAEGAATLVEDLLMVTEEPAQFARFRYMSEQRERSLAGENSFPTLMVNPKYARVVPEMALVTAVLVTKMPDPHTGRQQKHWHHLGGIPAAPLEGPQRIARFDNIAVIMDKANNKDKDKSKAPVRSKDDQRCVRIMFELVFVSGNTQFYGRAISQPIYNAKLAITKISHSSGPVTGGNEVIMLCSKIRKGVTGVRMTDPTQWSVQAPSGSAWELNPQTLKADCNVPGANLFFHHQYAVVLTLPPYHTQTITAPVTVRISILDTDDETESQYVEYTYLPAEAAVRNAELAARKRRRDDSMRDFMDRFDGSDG
# Assay: as above
# Settings: dsDNA, one strand shown
row,Sequence,binding signal [z-score]
1,CCGATTAACATCAACTGGGAAAATGATGTTAATCGGGTCTTGATTCGCTTGACGCTGCTG,3.52
2,CCGATTAACATCACCTTGGGAAATGATGTTAATCGGGTCTTGATTCGCTTGACGCTGCTG,2.79
3,CCGATTAACATCAAATCGGGAAATGATGTTAATCGGGTCTTGATTCGCTTGACGCTGCTG,2
4,CCGATTAACATCAAGCGTTTCCCTGATGTTAATCGGGTCTTGATTCGCTTGACGCTGCTG,2.62
5,CCGATTAACATCAGACTGGGAAATGATGTTAATCGGGTCTTGATTCGCTTGACGCTGCTG,3.05
6,CCGATTAACATCAATTTACCCACTGATGTTAATCGGGTCTTGATTCGCTTGACGCTGCTG,2.34
7,CCGATTAACATCATGCCCGGGAATGATGTTAATCGGGTCTTGATTCGCTTGACGCTGCTG,3.51
8,CCGATTAACATCAATCGGGAAATTGATGTTAATCGGGTCTTGATTCGCTTGACGCTGCTG,2.19
9,CCGATTAACATCATGGTGGGAAATGATGTTAATCGGGTCTTGATTCGCTTGACGCTGCTG,2.94
10,CCGATTAACATCACCTCTTTCCCTGATGTTAATCGGGTCTTGATTCGCTTGACGCTGCTG,3.61
11,CCGATTAACATCAGACATTCCCATGATGTTAATCGGGTCTTGATTCGCTTGACGCTGCTG,1.37
12,CCGATTAACATCAGGGGTAGGTTTGATGTTAATCGGGTCTTGATTCGCTTGACGCTGCTG,3.22
13,CCGATTAACATCATCTGGGAAAATGATGTTAATCGGGTCTTGATTCGCTTGACGCTGCTG,3.73
14,CCGATTAACATCAGGGAAAGGTATGATGTTAATCGGGTCTTGATTCGCTTGACGCTGCTG,2.67
15,CCGATTAACATCATGGGGACGACTGATGTTAATCGGGTCTTGATTCGCTTGACGCTGCTG,2.39
16,CCGATTAACATCATGGAGGGAGGTGATGTTAATCGGGTCTTGATTCGCTTGACGCTGCTG,1.14
17,CCGATTAACATCAACTTTCCCAGTGATGTTAATCGGGTCTTGATTCGCTTGACGCTGCTG,3.84
18,CCGATTAACATCACCCACTTCCCTGATGTTAATCGGGTCTTGATTCGCTTGACGCTGCTG,1.4
19,CCGATTAACATCAGGGACAAAAATGATGTTAATCGGGTCTTGATTCGCTTGACGCTGCTG,2.39
20,CCGATTAACATCAGGGAATCAGATGATGTTAATCGGGTCTTGATTCGCTTGACGCTGCTG,1.68

row,Sequence,binding signal [z-score]
1,CCGATTAACATCATGTTGGGAAATGATGTTAATCGGGTCTTGATTCGCTTGACGCTGCTG,2.51
2,CCGATTAACATCAACTCGGGAAATGATGTTAATCGGGTCTTGATTCGCTTGACGCTGCTG,3.32
3,CCGATTAACATCAATTCCCGTACTGATGTTAATCGGGTCTTGATTCGCTTGACGCTGCTG,2.55
4,CCGATTAACATCAACATGGGAAATGATGTTAATCGGGTCTTGATTCGCTTGACGCTGCTG,1.82
5,CCGATTAACATCATCAGGGAAAATGATGTTAATCGGGTCTTGATTCGCTTGACGCTGCTG,2.95
6,CCGATTAACATCAGGTCGGGAAATGATGTTAATCGGGTCTTGATTCGCTTGACGCTGCTG,3.1
7,CCGATTAACATCAGAGTTTCCCATGATGTTAATCGGGTCTTGATTCGCTTGACGCTGCTG,3.76
8,CCGATTAACATCAGGGAAAAGGATGATGTTAATCGGGTCTTGATTCGCTTGACGCTGCTG,2.73
9,CCGATTAACATCAGGGAAAGGAATGATGTTAATCGGGTCTTGATTCGCTTGACGCTGCTG,1.48
10,CCGATTAACATCAGGGAAAAGAATGATGTTAATCGGGTCTTGATTCGCTTGACGCTGCTG,2.97
11,CCGATTAACATCATGATGGGAAATGATGTTAATCGGGTCTTGATTCGCTTGACGCTGCTG,1.71
12,CCGATTAACATCAAATGTGGGAATGATGTTAATCGGGTCTTGATTCGCTTGACGCTGCTG,3.07
13,CCGATTAACATCAAACAGGGAAATGATGTTAATCGGGTCTTGATTCGCTTGACGCTGCTG,2.47
14,CCGATTAACATCAAGCCCCCCCCTGATGTTAATCGGGTCTTGATTCGCTTGACGCTGCTG,4.89
15,CCGATTAACATCACATGGGAAACTGATGTTAATCGGGTCTTGATTCGCTTGACGCTGCTG,2.48
16,CCGATTAACATCATGGGAAGGTTTGATGTTAATCGGGTCTTGATTCGCTTGACGCTGCTG,2.28
17,CCGATTAACATCACTTTCCCAAATGATGTTAATCGGGTCTTGATTCGCTTGACGCTGCTG,2.28
18,CCGATTAACATCAGAATCTCCCATGATGTTAATCGGGTCTTGATTCGCTTGACGCTGCTG,1.64
19,CCGATTAACATCAGCTCCCCCCCTGATGTTAATCGGGTCTTGATTCGCTTGACGCTGCTG,5.77
20,CCGATTAACATCACTCCCTAAAATGATGTTAATCGGGTCTTGATTCGCTTGACGCTGCTG,1.22
